Source: PubChem (several laboratories)
EBV LMP1 NFkB – reduces LMP1-driven NF-kappaB luciferase signal | LMP1-induced NF-kappaB luciferase reporter cells, luminescence | inhibition, % at 12.5 µM | 350,000 compounds, 0.69% hits; in the data active = inhibition above about 41%; inconclusive = no clear call, values can overlap the other calls;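 also: 0% = neutral control wells and 100% = reference inhibitor control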
TWEAK-Fn14 inh – blocks TWEAK-Fn14 interaction in a reporter cell assay. TWEAK-stimulated Fn14 reporter cells, luciferase luminescence, 8 h. inhibition, % at 10 µM. 360,000 compounds, 2% hits. AID 1159606; in the data active = inhibition above about 50%
TROY NFkB inh – inhibitors of TROY-dependent NF-kB signaling. Q293 LMP1-TROYcd NF-kB luciferase reporter, 4 h. inhibition, % at 10 µM. 360,000 compounds, 0.98% hits. AID 1347056;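 active = compounds whose plate-normalised and pattern-corrected inhibition of the luciferase reporter signal at the single screening dose is 50% or more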
HSP90 inh – blocks HSP90-mediated luciferase refolding in reticulocyte lysate; Rabbit reticulocyte lysate, luciferase refolding luminescence, 3 h; inhibition, % at 5.6 µM; 290,000 compounds, 0.91% hits; AID 1789;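 active = inhibition above the screen-wide mean plus 3 SD, computed separately per campaign, cut at about 16% in these data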;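 also: 0% = DMSO wells and 100% = 60 µM geldanamycin wells; inhibitors lower the luminescence because luciferase stays unfolded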
aDG glyco up – increases alpha dystroglycan glycosylation. Pro5-aDG cells, alpha-DG glycosylation AlphaScreen (IIH6); 0% Pro5, 100% B10-LARGE cell signal. activation, % at 10 µM. 360,000 compounds, 0.22% hits;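 active = activation of at least 8% versus controls, or a plate z-score of at least 8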;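 also: Pro5 are CHO cells carrying HIG-tagged alpha-DG that lacks glycosylation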
LGR2 inh – blocks bursicon-induced cAMP signaling via Drosophila LGR2; HEK293 LGR2, CRE-luciferase, bursicon-stimulated, 4 h; inhibition, % at 9.99 µM; 380,000 compounds, 0.35% hits;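 active = drop in luminescence signal, shown as inhibition above about 50% in the replicate tests, limit read from the data, passing the limit was not always enough; inconclusive = probably only some replicates passing the limit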;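 also: agonist challenge used bursicon conditioned medium at about half maximal strength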
HSP90 inh confirm – confirmation of HSP90 inhibitors; inhibition, % at 5.9 µM; rabbit reticulocyte lysate, luciferase refolding luminescence, 3 h; 2,300 compounds, 64% hits; shares compounds with HSP90 inh; AID 1846; in the data active = inhibition above about 18%;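 also: 0% = vehicle wells and 100% = reference inhibitor wells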
luciferase ctr – counter-screen for HSP90 inhibitors: inhibitors of firefly luciferase; inhibition, % at 5.9 µM; shares compounds with HSP90 inh; 2,300 compounds, 48% hits; purified native firefly luciferase, luminescence;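 active = inhibition above the mean inhibition of all tested sample wells plus 3 SD, cut at about 10% in these data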;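 also: 0% = DMSO with luciferase and 100% = wells lacking luciferase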
Target sequence (P08659 whole entry, looked up): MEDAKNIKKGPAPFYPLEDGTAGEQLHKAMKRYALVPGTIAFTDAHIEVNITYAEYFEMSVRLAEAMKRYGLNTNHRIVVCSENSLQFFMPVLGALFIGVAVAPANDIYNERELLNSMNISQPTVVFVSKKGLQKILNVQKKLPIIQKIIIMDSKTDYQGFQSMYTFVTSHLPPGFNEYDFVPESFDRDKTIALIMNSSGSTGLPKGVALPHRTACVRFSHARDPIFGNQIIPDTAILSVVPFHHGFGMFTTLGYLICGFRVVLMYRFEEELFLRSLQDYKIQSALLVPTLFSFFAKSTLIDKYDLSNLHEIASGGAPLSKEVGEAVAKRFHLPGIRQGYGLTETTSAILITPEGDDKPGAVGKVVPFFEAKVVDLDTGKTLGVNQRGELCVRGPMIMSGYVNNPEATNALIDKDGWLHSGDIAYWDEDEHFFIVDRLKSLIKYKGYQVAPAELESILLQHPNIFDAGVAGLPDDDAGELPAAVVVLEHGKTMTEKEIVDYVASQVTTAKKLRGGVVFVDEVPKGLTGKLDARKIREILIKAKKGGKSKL
The depositor's hits bear a star; ? = inconclusive; · = no result given. An excerpt weighted towards active compounds, which were near 2.6% of everything screened.

SMILES	EBV LMP1 NFkB	TWEAK-Fn14 inh	TROY NFkB inh	HSP90 inh	aDG glyco up	LGR2 inh	HSP90 inh confirm	luciferase ctr
CCn1c(C)nc2cc(C(=O)NNC(=S)Nc3ccccc3)ccc21	-13	71*	78*	34*	0	-55	32*	27*
CCN1CCN(c2cc(C)c3cc(NC(=S)N(C)Cc4ccccc4)ccc3n2)CC1	-6	-3	-9	-2	0	-10	·	·
Cc1ccc(C(=O)Nc2nc3ccccc3[nH]2)cc1	63*	97*	71*	86*	0	89*	89*	85*
Cc1ccc2oc(=O)c(/C=C(\O)c3cccs3)nc2c1	0	-10	-27	18*	0	·	42*	-16
COc1ccc(N=Cc2c(O)[nH]c3ccccc23)cc1	-38	29	-44	-2	0	·	·	·
O=C(Nc1ccc(NC(=O)c2ccccc2F)cn1)c1ccco1	23	53*	23	28*	0	35	52*	36*
COc1cccc(/C=C/C(=O)OCC(=O)c2ccc(C)c(C)c2)c1OC	2	-21	6	·	0	-12	·	·
Cn1c(=O)c(C(=O)Nc2ccccc2S(N)(=O)=O)c(O)c2ccccc21	-27	3	-20	1	0	-23	·	·
CCOC(=O)c1c(C)[nH]c(C(=O)OCCOc2ccc(Cl)cc2)c1C	1	-12	-3	0	1	-11	·	·
Cc1ccc(-c2nc3cc(NC(=O)C(C)C)ccc3o2)cc1C	0	86*	80*	34*	0	·	53*	54*
CC(=O)CSc1ccc(-c2nc3cc(C)c(C)cc3[nH]2)cn1	72*	102*	88*	69*	0	98*	91*	57*
O=C(C1CCCC1)N1CC2(C1)[C@H](c1ccccc1)[C@@H](CO)N2CC1CC1	·	·	·	·	·	-2	·	·
O=C(C[C@H]1C[C@H]2c3cc(NC(=O)NC4CCCCC4)ccc3O[C@H]2[C@@H](CO)O1)NCCc1ccccc1	·	·	·	·	·	15	·	·
C/C(=N\NC(=O)c1ccccn1)c1ccc(Cl)cc1	·	35	-49	12	0	·	·	·
CN1CCN(c2ccc(NC(=O)N3CCc4ccccc43)cc2)CC1	60*	95*	77*	72*	0	60*	71*	61*
CN(C)CC(=O)N1CC2(C1)[C@@H](c1ccccc1)[C@H](CO)N2C(=O)C1CC1	·	·	·	·	·	-5	·	·
Cc1cc2nc(-c3ccc[nH]c3=O)[nH]c2cc1C	-5	83*	26	68*	0	78*	80*	65*
O=C(N/N=C1\CCCc2ccccc21)c1ccccc1Cl	-26	-12	-28	6	0	-38	·	·
COc1cccc(-c2cc(C(=O)N3CCOCC3)no2)c1	-11	-46	-16	18*	0	-22	19*	-4
O=C(Nc1ccc2[nH]ccc2c1)c1ccc(F)cc1	28	20	-47	53*	0	5	64*	46*
COc1ccc(C2=NN(c3ccc(C(=O)O)cc3)C(c3ccc(OC)c(OC)c3)C2)cc1 (configuration not stated)	1	-34	8	19*	0	-26	46*	38*
O=C1CCN(Cc2ccccc2)CCN1CCOc1ccccc1	-10	48	46	17*	0	-52	13	21*
CC(C)c1ccc(NCCC(=O)c2cccs2)cc1	-25	44	11	29*	0	-60	35*	-9
COc1ccc(Cc2nnc(NC(=O)c3c(-c4ccccc4)noc3C)s2)cc1OC	9	1	-4	-6	0	-17	·	·
COc1ccc(S(=O)(=O)Nc2ccc3c(c2)C(=O)N([C@H](C)CO)C[C@H](C)[C@@H](CN(C)Cc2ccc4c(c2)OCO4)OCCCC[C@@H](C)O3)cc1	·	·	·	·	·	-5	·	·
SMILES	EBV LMP1 NFkB	TWEAK-Fn14 inh	TROY NFkB inh	HSP90 inh	aDG glyco up	LGR2 inh	HSP90 inh confirm	luciferase ctr
CCCNC(=O)C[C@H]1C[C@@H]2c3cc(NC(=O)c4cccnc4)ccc3O[C@@H]2[C@@H](CO)O1	·	·	·	·	·	5	·	·
Cc1noc(C)c1S(=O)(=O)N(C)C[C@@H]1OCCCC[C@@H](C)Oc2ccc(NC(=O)NC3CCCCC3)cc2C(=O)N([C@@H](C)CO)C[C@@H]1C	·	·	·	·	·	-2	·	·
COc1ccc(-n2ncc3c(NC(C)C)ncnc32)cc1	37	64*	27	17*	0	·	43*	31*
Brc1ccc(C2Nc3cccc4cccc(c34)N2)o1	-7	19	13	19*	0	·	11	-18
O=C(NC(=O)c1ccccc1O)c1ccc2c(c1)CCO2	36	54*	17	19*	0	·	24*	-2
O=C(O)c1ccc2c3n(nc2c1)-c1ccc(Cl)cc1CO3	·	·	·	84*	·	-27	75*	27*
COc1ccc(C(=O)n2c(N)nc3ccccc32)cc1OC	-6	7	-58	1	0	-37	·	·
COc1ccc2c3c([nH]c2c1)[C@@H](CO)N(Cc1cccc(Cl)c1)CC31CCN(C(C)=O)CC1	·	·	·	·	·	2	·	·
Nc1nc2ccccc2n1C(=O)c1cccs1	-4	39	-20	6	0	9	·	·
O=C(Nc1ccccn1)c1cc2ccccc2o1	46*	96*	70*	69*	0	·	80*	78*
COc1cc(OC)c(OC)cc1/C=N/Nc1nc2ccccc2[nH]1	10	-5	44	-2	0	-11	·	·
c1ccc(-c2noc(-c3ccncc3)n2)nc1	6	35	2	18*	0	·	18*	-4
O=C(C[C@@H]1C=C[C@H](NC(=O)C2CCOCC2)[C@@H](CO)O1)NCc1ccccc1Cl	·	·	·	·	·	20	·	·
CC/C(=N\Nc1nncc2ccccc12)c1ccc(F)cc1	-26	-19	-21	17*	0	-32	-5	-25
O=C(C1CCCCC1)N1CC2(C1)[C@@H](c1ccccc1)[C@@H](CO)N2Cc1ccc(Cl)cc1	·	·	·	·	·	-4	·	·
Cc1ccccc1Nc1nc(-c2sc(NC(=O)c3ccc([N+](=O)[O-])cc3)nc2C)cs1	·	·	·	79*	·	·	53*	-4
COc1ccccc1NC(=O)N[C@@H]1CC[C@H](CC(=O)N2CCC(Cc3ccccc3)CC2)O[C@@H]1CO	·	·	·	·	·	-17	·	·
O=C(Nc1nccs1)c1cn2ccccc2n1	19	34	6	33*	0	14	54*	43*
